This note sets out measurements from PubChem BioAssay AID1347076 (National Center for Advancing Translational Sciences (NCATS), 2019).

Where “and” joins values, the source holds several entries; their conditions need not be identical. Equal values may be shown once. Out of some 400,000 compounds screened, about 13,000 (3.2%) were called active. A call without a number means that no potency is given here. Not shown: some 18% with an inconclusive outcome. Calls come from the whole dose curve; as a rule, active = well fitted cell-killing curve with a large enough effect; inconclusive = small, poorly fitted or top-dose-only effect, or effect the other way; inactive = flat fitted curve, though single readings scatter. The full list was thinned out, with actives kept by preference.
Potency is the fitted concentration of half-maximal effect.

A short description of the assay: qHTS assay for MDR1-selective chemotherapeutics: Primary screen using the drug-selected MDR subline cells KB-V1. Note: nearly all actives have a fitted effect of over 60% in size. Particulars: KB-V1 MDR cells viability, CellTiter-Glo, 72 h; series mostly up to 46.1 µM. The method, boiled down:
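In this primary screen, KB-V1 cells overexpressing P-gp are incubated with library compounds (lowest to highest concentration) for 72 h at 37 degrees C before a luminescent ATP viability read.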
`O=C(CSc1ccccc1)Nc1cc(Cl)ccc1Oc1ccccc1`: the Potency is 18.4 µM (active). With `COc1ccc(-c2ccc(C(=O)NCCN3CCOCC3)c3occc23)c(C)c1`, the Potency entry was “inactive”. Regarding `Cc1cc2nc(-c3ccc(Cl)cc3)c(Cc3cccc(F)c3)n2c(C)c1Br`, the Potency result is “inactive”.

Turning to `CCCNC(=O)C1(C)CCCN(C(=O)c2oc3ccccc3c2C)C1` (stereo not given), the Potency entry is “inactive”. Next, `CCCN1CCN(C(=O)CCCNC(=O)c2ccc(Cl)cc2)CC1`: “inactive”. Next, `O=C(CN1CCSc2ccccc21)N1CCN(c2ccccc2)CC1`: “inactive”; `Cc1cc(=O)oc2cc(OCC3CC(c4ccccc4Cl)=NO3)ccc12` (stereo not given): 1.16 µM (active). For the molecule `O=C(OCc1ccc(Br)cc1)c1cccc(-c2nnc(-c3ccccc3)o2)c1`, the Potency is 9.2 µM (active).

On to `O=C(Nc1ccccc1C(=O)N1CCCCCC1)c1ccccc1Cl`, for which the Potency entry is “inactive”.

For `CC1(C)C=Cc2c(ccc(C(=O)/C=C/c3ccccc3)c2O)O1`, the Potency result was “inactive”. Next, `Cc1ccc(-c2cc(-c3coc4ccccc4c3=O)c3c(n2)-c2cc(Cl)ccc2OC3)cc1`: “inactive”. Under `CN(C)C(=O)c1cccc(-c2cnc3c(NC=O)cc(-c4ccc(C(=O)N5CCOCC5)cc4)cn23)c1` stands “inactive”. Under `CCc1nc2c(OCc3cccc(OC)c3)cccn2c1N(C)C(=O)C(C)C` stands “inactive”; under `O=c1c2c(nc3n1CCCCC3)sc1c(O)cccc12`, “inactive”; under `O=C1c2cccc(OCC(=O)N3N=C(c4cccs4)CC3c3ccc(F)cc3)c2CCN1Cc1ccccc1` (stereo not given), 1.64 µM (active).

`O=C(C1CCN(S(=O)(=O)c2ccc(Br)s2)CC1)N1CCN(C2CCCCC2)CC1`: the Potency result was “inactive”. Next, `CC1(C)OC(=O)C2=C(C[C@@H](C3CCCCC3)O[C@@H]2c2ccc(Cl)cc2)O1`: “inactive”; `Cc1ccc(Cc2nc3ccccc3nc2SCC(=O)Nc2cccc(C(F)(F)F)c2)cc1`: “inactive”; `CCOC(=O)N1CCN(C(=O)C[C@@H]2C[C@@]3(C(=O)OC)CC(C)(C)CC=C3N(Cc3ccco3)C2=O)CC1`: “inactive”. Next, `CCn1ncc(C2=NOC(C(=O)N3CCN(c4ccccc4)CC3)C2)c1C` (stereo not given): “inactive”. Next, `CCCNC(=O)C1(C)CCCN(Cc2c(C)nn(-c3ccccc3)c2C)C1` (stereo not given): “inactive”; `C=CCn1c(SCC(=O)NC(=O)Cc2ccccc2)nc2ccccc2c1=O`: “inactive”.

Consider `COc1ccc(C2NC(=O)c3ccccc3N2)cc1` (stereo not given), for which the Potency entry was “inactive”. Next, `CCOc1ccc(S(=O)(=O)N(CC(=O)O)c2ccccc2)cc1`: “inactive”; `CCn1c(COc2c(C)cccc2C)nnc1SCc1nc2ccccc2c(=O)[nH]1`: “inactive”. Under `Cc1ccc(Cc2cnc(NC(=O)/C(C#N)=C/c3ccc(-c4cccc([N+](=O)[O-])c4)o3)s2)cc1` stands 18.4 µM (active). Under `CC(C)[C@H](NC(=O)c1ccccc1F)C(=O)Nc1cccc(S(=O)(=O)N2CCOCC2)c1` stands “inactive”; under `COc1ccc(-c2nc3ccc(Br)cn3c2Cc2ccc(C)cc2)cc1OC`, “inactive”.

As to `O=C(OCc1ccccc1)N1CCC2CC1c1cc(N3CCN(S(=O)(=O)c4cc(Cl)cc(Cl)c4)CC3)ccc12` (stereo not given), the Potency result is “inactive”. As for `COc1ccc(C)cc1-n1c(-c2ccc(C)cc2)cc2c1CC(C)(C)CC2=O`, the Potency result is “inactive”. Under `CCCNC(=O)c1cc(C2CCCCN2C(=O)OC)on1` (stereo not given) stands “inactive”.

Regarding `CSCCC(NC(N)=O)C(=O)N(C)CC(=O)Nc1ccc(C)cc1` (stereo not given), the Potency entry was “inactive”. Under `COc1ccc(C(=O)N[C@H](C(=O)NCc2ccccc2)C(C)C)cc1` stands “inactive”; under `Cc1cc(F)ccc1NS(=O)(=O)c1ccc(-n2cccn2)cc1`, “inactive”.

As to `COc1cc(OC)c(NC(=O)N2CC3CCCN3c3ccccc32)cc1Cl` (stereo not given), the Potency entry was “inactive”. Under `CN(C)C(CNC(=O)Cc1ccc([N+](=O)[O-])cc1)c1ccccc1` (stereo not given) stands “inactive”. Regarding `CC1=NCCN1S(=O)(=O)c1cccc([N+](=O)[O-])c1`, the Potency entry is “inactive”. Next, `O=C(OC12CC3CC(CC(C3)C1)C2)c1ccc(NCc2cc(O)ccc2O)cc1`: 14.6 µM (active); `COc1cccc(NC(=O)C2(C)CCN2Cc2ccccc2Cl)c1` (stereo not given): “inactive”.

In the case of `Cc1ccc(NC(=O)/C(=C/c2ccc([N+](=O)[O-])cc2)NC(=O)c2ccccc2)cc1`, the Potency result was “inactive”. Next, `O=C(Nc1cccc2ccccc12)NC1CC1`: “inactive”. Consider `COc1ccc(-c2cc(C(=O)N3CCN(c4ccc(F)cc4)CC3)no2)cc1`, for which the Potency is 18.4 µM (active). `Cc1ccc(NC(=O)Cn2nnc(C(=O)NCc3ccco3)c2N)c(C)c1`: the Potency entry was “inactive”.

Regarding `O=[n+]1c2c(n([O-])c3cc(Br)ccc31)CCC2`, the Potency result is “inactive”. Under `CCOC(=O)C1CCCN(C(=O)C2CCN(S(=O)(=O)c3ccc(Cl)c(C(F)(F)F)c3)CC2)C1` (stereo not given) stands 20.6 µM (active).

With `COc1ccc(NC(=O)CN2C(=O)CSc3ccc(S(=O)(=O)N4CCC(C)CC4)cc32)cc1`, the Potency result was “inactive”. Next, `CCOC(=O)[C@]12CCCC=C1N(Cc1cccc3ccccc13)C(=O)[C@H](CC(=O)NCC13CC4CC(CC(C4)C1)C3)C2`: “inactive”. Next, `CCc1nc2ccccc2c(C(=O)NCc2ccc(OC)cc2)c1C`: “inactive”. Take `C/C(CC(=O)NCc1ccc(Cl)cc1)=N\NC(=O)COc1ccc(C)cc1Br`: the Potency is 8.2 µM (active).

For the molecule `O=C(CSc1ncn[nH]1)Nc1nc2c(F)c(F)c(F)cc2s1`, the Potency result is “inactive”. As to `CC1(C)Cc2c(C#N)c(SCc3nc4ccccc4[nH]3)nc(N3CCOCC3)c2CO1`, the Potency is 9.2 µM (active).

For `CSCC(NS(=O)(=O)c1ccc(C)cc1)C(=O)O` (stereo not given), the Potency result is “inactive”.

Turning to `Cc1cc(Cl)ccc1-c1nc(NCCN(C)C)nc2ccsc12`, the Potency entry is “inactive”. Next, `COC(=O)Cc1ccc(OC2(C)CCN(Cc3ccc4c(c3)OCCO4)C2)cc1` (stereo not given): “inactive”; `COc1ccc(C(=NN)c2ccc(OC)cc2)cc1`: “inactive”; `C=CCNC(=O)c1ccccc1NC(=O)c1ccc(Cl)c(S(=O)(=O)Nc2cccc(C)c2C)c1`: 2.91 µM (active). Next, `CCc1nn(CC(=O)Nc2cccc(C)c2C)c(=O)c2cc3sccc3n12`: “inactive”.

Take `CCNC(=O)c1cc2c(c(-c3cccc(-c4cncnc4)c3)n1)[C@H](CCO)N(C(C)=O)C2`: the Potency entry was “inactive”.

With `Cc1nc2ccccc2c(=O)n1NC(=O)c1ccccc1`, the Potency entry was “inactive”. Under `Cc1nc(Nc2ccc(S(=O)(=O)N3CCCC3)cc2)c2nnn(Cc3ccccc3)c2n1` stands “inactive”; under `O=C(NC1CCN(Cc2ccccc2)CC1)c1cc(Br)c(Br)[nH]1`, “inactive”.

For the molecule `Cc1cc(C(=O)CCC(=O)NNC(=O)c2ccccc2O)c(C)s1`, the Potency entry is “inactive”.

As to `COc1ccc(CCCc2nnc(SCc3nc4ccccc4c(=O)[nH]3)n2C)cc1`, the Potency result is “inactive”. Under `CCOC(=O)N1CCN(S(=O)(=O)c2ccc(OC)cc2)CC1` stands “inactive”.

Regarding `COc1cccc(C(=O)NC2(C(F)(F)F)C(=O)Nc3c2c(=O)[nH]c(=O)n3-c2ccc(C)cc2)c1` (stereo not given), the Potency result is “inactive”. Next, `Cc1csc[n+]1CCC1CCCCC1`: “inactive”; `CC1=C(C(=O)N2CCOCC2)CC(CC(=O)NCc2ccco2)C(=O)N1Cc1ccc(F)cc1` (stereo not given): “inactive”; `COCCN(CCOC)S(=O)(=O)c1ccc(C(=O)Nc2nc3c(s2)CCc2ccccc2-3)cc1`: 8.2 µM (active).

For `Cc1ccc(C(=O)NC2CCN(C(=O)N3CCOCC3)CC2)cc1`, the Potency result is “inactive”. Next, `Cc1cc(C)cc(-n2ccnc2SCC(=O)Nc2nc3ccccc3s2)c1`: “inactive”; `CC1(C(=O)Nc2cccc3cccnc23)CCN1C(=O)CCC1CCCC1` (stereo not given): “inactive”. Next, `Cc1ccc2sc(N(Cc3cccnc3)C(=O)C3COc4ccccc4O3)nc2c1C` (stereo not given): “inactive”; `COc1ccc(C(=O)Nc2ncc3c(n2)-c2ccccc2CC3)cc1`: 13 µM (active). Next, `CCOC(=O)c1cc(-c2ccccc2)n(-c2cccc(C(=O)Nc3cc(OC)cc(OC)c3)c2)c1C`: “inactive”. Take `Cc1ccc(C(=O)NNC(=O)C(C)Oc2ccc3ccccc3c2)o1` (stereo not given): the Potency entry is “inactive”. Under `COc1ccc(OC)c(Cc2cnc3nc(N)nc(N)c3c2C)c1` stands 10.3 µM (active). As to `COc1ccc(C(=O)NC(=S)NNC(=O)CCc2ccccc2)cc1`, the Potency was 6.51 µM (active). Under `CC(C)(C)N1C(=O)c2c(C(=O)OCc3ccccc3)[nH]c(-c3ccccc3)c2C1=O` stands “inactive”. Take `COc1ccc(C(CNC(=O)CSc2ccccc2)N2CCOCC2)cc1` (stereo not given): the Potency result was “inactive”.

As for `CC1CC(C)CN(c2oc(-c3ccc(OCc4ccc(Cl)cc4)cc3)nc2C#N)C1` (stereo not given), the Potency entry was “inactive”. `Cc1ccc(C)c(N2CCN(C(=O)CCCCCn3c(=S)[nH]c4ccc(N5CCOCC5)cc4c3=O)CC2)c1`: the Potency result was “inactive”. Next, `O=C(O)C(c1ccccc1)N1C(=O)/C(=C\c2ccc(-c3cccc(Cl)c3)o2)SC1=S` (stereo not given): “inactive”; `CN(C(=O)Cn1nnc(-c2ccc(F)cc2)n1)C1CCS(=O)(=O)C1` (stereo not given): “inactive”; `CC(=O)Nc1ccc(NC(=O)CSc2nnnn2-c2ccccc2F)cc1`: “inactive”.

Turning to `CSCCC(NC(=O)c1ccccc1)C(=O)N1CCN(Cc2ccc(Cl)cc2)CC1` (stereo not given), the Potency is 18.4 µM (active). Next, `O=C(NCC1CCCO1)c1ccc2ccccc2n1` (stereo not given): “inactive”; `COc1ccc(Cl)cc1NC(=O)CCS(=O)(=O)c1ccc(Br)cc1`: “inactive”; `O=C(/C=C/[C@H]1O[C@@H](n2ccc(=O)[nH]c2=O)[C@H](O)[C@@H]1O)NCc1ccccn1`: “inactive”. In the case of `COc1ccc(OC)c(CNC(=O)C2CCCN(c3nc4ccccc4o3)C2)c1` (stereo not given), the Potency result was “inactive”. Next, `Cc1ccn(CC(=O)N2N=C(C(F)F)CC2(O)C(F)F)n1` (stereo not given): “inactive”; `Cc1cc(N2CCN(S(=O)(=O)c3ccc(C)c(C)c3)CC2)c2ccccc2n1`: 3.26 µM (active). Regarding `Cc1cccc(Nc2nc(-c3ccccc3)cs2)n1`, the Potency entry was “inactive”. Turning to `CSCCC(NC(=O)COc1ccccc1)C(=O)Nc1ccc(C)cc1` (stereo not given), the Potency entry is “inactive”. Under `CN1OC[C@@H]2CN[C@H](c3ccc(-c4ccccc4)cc3)C[C@@H]21` stands “inactive”; under `O=C(NOCc1ccccc1)c1cccc([N+](=O)[O-])c1`, “inactive”; under `CCOC(=O)N1CCC(NC(=O)c2ccc3nc(N4CCOCC4)sc3c2)CC1`, 3.66 µM (active). Next, `CN1C[C@@H](CO)O[C@@H](n2cnc3c(N4CCN(CCO)CC4)ncnc32)C1`: “inactive”. Take `CCCN(CCC)CCNC(=O)c1cc2c(C)nc3ccccc3c2o1`: the Potency was 14.1 µM (active). Under `CCOc1ccccc1CNS(=O)(=O)c1cc(-c2cc(C)no2)ccc1C` stands “inactive”; under `CC(=O)c1ccc(-c2cnc3c(NC=O)cc(-c4cccc(NS(C)(=O)=O)c4)cn23)cc1`, “inactive”.

In the case of `S=C(Nc1ccc(Br)cc1Cl)NC1CCN(Cc2ccccc2)CC1`, the Potency was 11.6 µM (active). Next, `Cn1cccc1Cc1nnc(SCC(=O)NCCc2ccccc2)n1-c1ccc(F)cc1`: “inactive”; `O=C(c1cc(Cl)cc(Cl)c1)N1CCC(=O)N(C(COCc2ccccc2)Cc2ccccc2)CC1` (stereo not given): “inactive”. Next, `C=CCN1CCN(c2ccncc2S(=O)(=O)N2CCN(C)CC2)CC1`: “inactive”.

Regarding `COc1cc(C2c3cc4c(cc3C(O)C3COC(=O)C23)OCO4)cc(OC)c1OC` (stereo not given), the Potency was 4.11 µM (active) and 231 nM (active).

With `Cc1cc(C)cc(-n2c(SCC(=O)NCC3CCCO3)nc3c([nH]c4ccccc43)c2=O)c1` (stereo not given), the Potency result is “inactive”. Next, `CCn1ncc(C2=NOC(C(=O)Nc3ccccc3C(=O)OC)C2)c1C` (stereo not given): 18.4 µM (active); `O=C(NCCc1cccc(F)c1)C1CC(O)CN1C(=O)Nc1ccccc1` (stereo not given): “inactive”; `COc1ccc(-c2noc(CSc3nc(C)cc(=O)[nH]3)n2)cc1OC`: “inactive”.

As for `CCC(C)NC(=O)Cn1nc(C(F)(F)F)c2c1CCC2` (stereo not given), the Potency entry is “inactive”.
